Most compounds without a hit are left out; they make up all but 3.9% or so of the library.
NTMT1 inhibitor: blocks human N-terminal methyltransferase 1 activity. NTMT1 MTase-Glo SAH luminescence, purified enzyme. Potency, µM (series often up to 114 µM), for the others: at the highest dose activity change, negative = inhibition, most hits filed as inhibitors. 59,000 tested, 2.5% active. AID 1645870;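 also: potency is read from the fitted curve at half-maximal effect; plate controls were DMSO vehicle for no effect and no enzyme for full effect; nearly all actives have a fitted effect of over 65% in size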
Target sequence (Q9BV86 whole entry, looked up): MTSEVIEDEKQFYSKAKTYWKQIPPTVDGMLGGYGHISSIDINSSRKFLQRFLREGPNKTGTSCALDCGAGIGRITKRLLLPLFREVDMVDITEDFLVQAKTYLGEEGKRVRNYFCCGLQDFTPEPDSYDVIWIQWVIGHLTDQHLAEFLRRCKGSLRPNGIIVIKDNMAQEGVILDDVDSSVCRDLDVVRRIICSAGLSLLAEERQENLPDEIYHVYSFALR
GALC G270D up: enhancers of human galactocerebrosidase G270D mutant activity in cells. AID 1159614. 145M-Twi-hGALC-G270D cells (Twitcher mouse brain line with human GALC G270D), HMU-beta-Gal fluorescence, 48 h. Potency, µM (doses to about 57.5 µM), most hits filed as activators. 45,000 tested, 0.1% active. P54803; also: potency is read from the fitted curve at half-maximal effect; 0% is about no effect; nearly all actives have a fitted effect of over 65% in size
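Mutant human GALC (G270D), stably expressed in a Twitcher mouse brain cell line lacking endogenous GALC, is measured in live-treated cells via 6-hexadecanoylamino-4-methylumbelliferyl-β-galactoside hydrolysis (0.1 mM final, pH 5.2) with fluorescent detection.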
p53null 39C kill: p53 null cell cytotoxicity, nonpermissive temperature; AID 904; 55,000 tested, 0.97% active; H1299 p53-null (neo) cells, 39C, ATPlite viability, 24 h; Potency, µM (series often up to 46.1 µM), for inactives: top-dose activity, negative = cell killing, most hits filed as cytotoxic;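 also: potency is read from the fitted curve at half-maximal effect; 0% = DMSO only and -100% = full killing by 100 µM tamoxifen; nearly all actives have a fitted effect of over 50% in size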
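ATP-luminescence viability readout (ATPlite, 20 min RT) after 24 hr compound treatment at 39C of H1299-neo or H1299-p53A138V cells; titration up to 46 uM; normalized to DMSO and 100 uM tamoxifen; Hill-fit AC50.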
p53null 32C kill: selectivity test: cytotoxicity in p53 null cells, permissive temperature; AID 903; 55,000 tested, 0.62% active; Potency, µM (doses to about 46.1 µM), for the others: at the top dose activity change, negative = cytotoxicity, actives largely listed as cytotoxic; H1299-neo p53 null cells, ATP luminescence, 24 h, 32C;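 also: potency is read from the fitted curve at half-maximal effect; 0% = DMSO only and -100% = full killing by 100 µM tamoxifen; nearly all actives have a fitted effect of over 55% in size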
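H1299-neo, 600 cells/well; overnight 37C; cpd up to 46 uM, 24 h at 32C; ATPlite luminescence after 20 min RT; normalized to DMSO (0%) and tamoxifen 100 uM (100% kill); Hill-fit AC50.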
DRV1 agonist: agonists of human resolvin D1 receptor DRV1 (GPR32). CHO-K1 GPR32 beta-arrestin PathHunter luminescence, 90 min; zero percent set by DMSO-only wells. activation, % at 76.9 µM. 48,000 tested, 2.5% active;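 active = activation of at least 60% and not above a set upper limit, about 1 call in 100 departs from these limits; inconclusive = activation of 40% to 60%, or above that upper limit; inactive = activation under 40%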; also: 0% is about no effect
Target sequence (O75388 whole entry, looked up): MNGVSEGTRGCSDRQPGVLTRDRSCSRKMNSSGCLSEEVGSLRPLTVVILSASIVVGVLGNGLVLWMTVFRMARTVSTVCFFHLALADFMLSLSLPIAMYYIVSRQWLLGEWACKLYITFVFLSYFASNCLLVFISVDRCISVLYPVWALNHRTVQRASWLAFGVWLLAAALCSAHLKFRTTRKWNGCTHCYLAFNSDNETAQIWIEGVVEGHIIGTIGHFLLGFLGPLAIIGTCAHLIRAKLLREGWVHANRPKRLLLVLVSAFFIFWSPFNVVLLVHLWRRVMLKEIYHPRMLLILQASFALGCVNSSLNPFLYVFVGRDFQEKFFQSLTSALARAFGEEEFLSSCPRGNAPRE
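Engineered CHO-K1 line co-expressing GPR32-ProLink and EA-beta-arrestin. Compound treatment lasted 90 min at 37 °C. Luminescence was recorded after 1 h with substrate at ambient temperature, relative to DMSO basal wells.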
FH mod: Identification of activators of human fumarate hydratase by quantitative high-throughput screening; FH coupled MDH/diaphorase resazurin fluorescence, 15 min; Potency, µM (titrated, usually from 79.9 µM), inactives show at the highest dose activity change, negative = inhibition, actives largely listed as inhibitors; 54,000 tested, 0.22% active; AID 1347055, 2019; also: potency is read from the fitted curve at half-maximal effect; % is scaled to controls: 0 for no effect and ±100 for the full control effect; the screen sought activators but most active calls are inhibition curves; nearly all actives have a fitted effect of over 45% in size
Numbers without * were called inactive; i = inactive; ? = inconclusive; . = no result shown; ! = not active in a repeat; [ ] = dose if it differs, or a comment. Unless noted, calls follow the shape of the dose curve; as a rule, active = well fitted curve in the direction sought with a large enough effect; inconclusive = small, poorly fitted or top-dose-only effect, or another doubt; inactive = no such curve, though single readings can be large; an effect the other way counts as inactive or inconclusive.

SMILES	NTMT1 inhibitor	GALC G270D up	p53null 39C kill	p53null 32C kill	DRV1 agonist	FH mod
COC(=O)c1ccc2c(=O)n(CCCCCC(=O)N3CCN(c4cc(Cl)ccc4C)CC3)c(=O)[nH]c2c1	5%	i	-6%	20µM*	6	-20%
N#CC1=C2SCN(C3CCCCC3)CN2C(=O)CC1c1ccc(F)cc1 (stereo not drawn)	25µM*	i	6%	4%	?	-18%
Cc1ccc(S(=O)(=O)Nc2ccccc2C(=O)Nc2nc(-c3ccccc3)co2)cc1	7%[57.5 µM]	.	.	.	.	.
CC(CC1c2ccccc2CCc2ccccc21)CN(C)C (stereo not drawn)	13µM*	i	.	.	-13	0%[53.3 µM]
COc1cc(C(=O)N2CCC(c3nc4ccccc4s3)CC2)cc(OC)c1OC	-1%	i	-4%	-4%	?	1%
CCCC(O)c1nc2ccccc2n1CCCCOc1ccc(OC)cc1 (stereo not drawn)	6%	i	27%	1%	91*	-15%
CCOc1cc(OCC)cc(C(=O)Nc2cccc(-c3nc4ccccc4[nH]3)c2)c1	1%	i	?	?	-18	4%
CC(O)c1cc(C(=O)N[C@@H](C)Cn2ccc(-c3ccc(C#N)c(Cl)c3)n2)n[nH]1 (stereo partly drawn)	6%	.	.	.	.	-13%
Cc1cc(C2CCCCC2)n(O)c(=O)c1	?	i	.	.	77*	13%[53.3 µM]
COc1ccc([S+](=O)([O-])Nc2ccc(-c3nc4ccccc4[nH]3)cc2)cc1OC	16%	.	.	.	.	.
COc1ccc(Nc2nn3c(=O)c4cc5c(cc4nc3s2)OCO5)c(OC)c1	-3%	i	-22%	6%	-7	-21%
COc1ccc(N2CCN(S(=O)(=O)c3ccc(F)c(C(=O)Nc4ccccc4Cl)c3)CC2)cc1	13%	i	22%	?	91*	7%
COc1cccc(CNc2nc3ccccc3n2CCN2CCCCC2)c1OC	.	.	-24%	-11%	.	.
O=C(CCCCn1c(=O)[nH]c2ccsc2c1=O)N1CCN(c2cccc(C(F)(F)F)c2)CC1	-7%	i	3%	21%	74*	?
O=c1oc2c(O)c(O)cc3c(=O)oc4c(O)c(O)cc1c4c23	3.5µM*!	i	.	.	?	-12%[53.3 µM]
CCN(CCNC(=O)Nc1ccccc1Br)c1cccc(C)c1	7%[57.5 µM]	.	.	.	.	-4%
C=C1C(=O)O[C@H]2CC(=C)[C@H]3CC[C@@](C)(O)[C@@H]3CC12 (stereo partly drawn)	12%[57.5 µM]	.	.	.	.	-24%
N#C/C(=C\c1ccc(O)c(O)c1)C(=O)NCCc1ccccc1	.	.	.	.	-3	32µM*
CC1(COc2ccc3c(c2)ncn3-c2ccc3cccc(N4CCC(N)CC4)c3n2)COC1	22µM*!	.	.	.	.	2%
O=C(NCc1cccnc1)C(=O)NCC(c1cccnc1)N1CCN(c2ccc(F)cc2)CC1 (stereo not drawn)	0%	i	-3%	26%	5	-15%
CC(C)Cn1c(/C=C/c2ccc(F)cc2)nc2ccccc21	-16%	i	7.9µM*	11µM*	-41	-16%
Cc1nc2c(-c3ccccc3)c(C)nn2c(C)c1CCC(=O)Nc1ccccc1F	9%	i	19%	-5%	60*	-10%
CN1CCN(CCOc2cc(OC3CCOCC3)c3c(Nc4c(Cl)ccc5c4OCO5)ncnc3c2)CC1	?	.	.	.	.	1%
CSCC[C@H](NC(=O)[C@H](CO)NC(=O)[C@H](CCC(=O)O)NC(C)=O)C(=O)N[C@H](C=O)CC(=O)O	4%[12.6 µM]	.	.	.	.	14%[13.5 µM]
CCOC(=O)C1=CCCCC1S(=O)(=O)Nc1ccc(F)cc1Cl (stereo not drawn)	-5%	.	.	.	.	.
SMILES	NTMT1 inhibitor	GALC G270D up	p53null 39C kill	p53null 32C kill	DRV1 agonist	FH mod
Oc1ccccc1	-14%[57.5 µM]	i	.	.	5	-7%[53.3 µM]
CCc1ccc(NC(=O)Cn2c(=O)c(CNc3ccccc3)cc3cc(OC)c(OC)cc32)cc1	-21%	i	2%	2%	-46	-24%
Cc1nc(C)c(CN2CCN(C(c3ccc(F)cc3)c3ccc(F)cc3)CC2)nc1C	19%	.	.	.	.	.
COC(=O)c1c(SCC(=O)Nc2ccccc2OC)[nH]c2ccccc2c1=O	8%	i	7.9µM*	?	-21	-24%
CCc1ccc(CNC(=O)C2CCCN(c3nnc(C)c4c(C)n(-c5ccc(OC)cc5)nc34)C2)cc1 (stereo not drawn)	?	i	?	25µM*	3	-24%
Cc1ccc(CNCc2c(C(=O)O)n(Cc3ccc(C)cc3)c3cc(C)ccc23)cc1	-7%	i	?	32%	98*	?
COCn1c(-c2ccc(OC)cc2)nc2ccccc21	.	.	11µM*	14µM*	.	.
O=C(NCCN1CCCCC1)c1ccc(Cn2c(SCc3ccccc3)nc3cccnc32)cc1	40µM*	i	13µM*	16µM*	-10	-12%
COc1ccc(NC(=O)Nc2nnc(SCC(=O)Nc3cccc(C)c3C)s2)cc1	-5%	i	7%	?	-8	-11%
CSc1ccc(CCNC(=O)C(C)n2nc(C)c3sc4ccccc4c3c2=O)cc1 (stereo not drawn)	22%	i	13µM*	?	-10	3%
Cc1ccc(CS(=O)(=O)c2ncc(Cl)c(C(=O)Nc3nc4ccc(F)cc4s3)n2)cc1	-2%	i	?	-1%	80*	-1%
CC(C)(C)Sc1c(CC(C)(C)C(=O)O)n(Cc2ccc(Cl)cc2)c2ccc(OCc3ccc4ccccc4n3)cc12	9%	.	.	.	.	?
COc1ccccc1N1CCN(C(=O)c2oc3ccccc3c2N)CC1	.	.	-27%	-3%	71*	.
CC(C)Cn1cc(NC(=O)N2CCN(c3cccc(C(F)(F)F)c3)CC2)c2ccccc2c1=O	5%	i	-11%	5%	-34	-1%
Cc1nc2c(C(=O)N(C)Cc3ccccc3)c[nH]n2c(=O)c1Cc1ccc(Cl)cc1	11%	i	61%	32%	-15	3%
CC(C)(C(=O)NCC(F)(F)C(F)(F)F)C(=O)NC1C(=O)Nc2ccccc2-c2ccccc21 (stereo not drawn)	4%[57.5 µM]	.	.	.	.	2%
Oc1ccc(C2CCN(c3ccnc4ccccc34)CC2)cc1O	10µM*!	.	.	.	.	-13%[53.3 µM]
CCc1ccccc1NC(=O)CSc1nnc(COc2ccccc2Cl)o1	6%	i	8%	5%	69*	-26%
Cc1cc(O)c2c(O)c3c(O)cccc3cc2c1	-23%[57.5 µM]	i	.	.	108*	-13%[53.3 µM]
Cc1ccccc1OCCn1c(=N)n(C(C)C)c2ccccc21	-3%	i	?	7%	-8	-27%
